About 5,000 (1.2%) of roughly 410,000 compounds were called active. About 13% were inconclusive and are not listed. Calls follow the shape of the dose curve; as a rule, active = well fitted inhibition curve with a large enough effect; inconclusive = small, poorly fitted or top-dose-only effect; inactive = no such curve, though single readings can be large or run the other way. Many of the other results were omitted from the sample, so actives are more common in it than they were.
Assay: qHTS for Inhibitors of TGF-b; also: nearly all actives have a fitted effect of over 65% in size
Settings: HepG2 CAGA-GFP TGF-b/SMAD3 reporter, GFP fluorescence, 18 h, TGF-beta stimulated, 500 pg/mL final; series mostly up to 46.1 µM; activity, negative = inhibition: at the top concentration
How it was run: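 GFP signal (ex488/em500-530) from TGF-beta-stimulated HEPG2 CAGA-GFP cells, 500 pg/mL final, 18 h at 37 degrees C in DMEM plus 1% FBS, normalized to unstimulated and DMSO-stimulated controls.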
% is scaled to controls: 0 for no effect and ±100 for the full control effect; potency is read from the fitted curve at half-maximal effect.

activity, negative = inhibition, inactive:
CCOC(=O)c1c(C)[nH]c(C)c1S(=O)(=O)NCC(=O)NCc1cccc(C)c1 -14.9%
O=C(O)C1CC=CC2CCN(C3CCCCC3)C(=O)C21 (stereo not drawn) -5.85%
CC(C)c1ccc(NC(=O)C2CCN(c3nc(-c4ccc(C(C)C)cc4)no3)CC2)cc1 -7.98%
COc1ccc(NC(=S)NC2CCS(=O)(=O)C2)cc1 (stereo not drawn) -2.2%
COc1ccc(/C=C/c2ccccn2)cc1OC 5.76%
COc1ccc(Cn2c(=O)c3oc4ccccc4c3n(CC(=O)Nc3ccc(F)cc3F)c2=O)cc1 0.208%
O=C(CCC(=O)c1ccccc1)NCc1cccc(C(F)(F)F)c1 -3.04%
COc1cccc(CN2CCC(C(=O)NC(c3ccc4c(c3)OCO4)c3ccccn3)CC2)c1 (stereo not drawn) -6.59%
CN1C[C@@H](CO)O[C@@H](n2cnc3c(N4CCN(CCO)CC4)ncnc32)C1 27.1%
COc1ccc(C2C(=O)N(C3CCCCCC3)CC(=O)N2CCc2ccc(Cl)cc2)cc1OC (stereo not drawn) -0.397%
CN(NC(=O)c1ccccc1F)c1nc(C(F)(F)F)nc2ccccc12 -21.4%
CCOc1ccc(C2C(C(=O)Nc3ccc(Cl)cc3)=C(C)Nc3nc(C(F)(F)F)nn32)cc1 (stereo not drawn) -20.7%
COC(=O)c1c(C)oc2ccc(N(C(=O)Oc3ccccc3)S(=O)(=O)c3ccccc3)cc12 -0.887%
COc1ccc(OC)c(CNC(=O)c2c3c(nc4ccccc24)C(=O)N(C2CCCCC2)C3)c1 17.7%
O=C(c1ccc2c(c1)N(Cc1ccccc1F)C(=O)c1ccccc1S2(=O)=O)N1CCOCC1 1.56%
Cc1cccc(NC(=O)C2CCN(C(=O)NC3CCCCC3)CC2)c1 1.28%
COCCN(CCOC)S(=O)(=O)c1ccc(C(=O)Nc2nc3c(s2)CCc2ccccc2-3)cc1 -15.9%
O=C(C1CCCN(S(=O)(=O)c2cccc3nonc23)C1)N1CCN(c2ccccc2F)CC1 (stereo not drawn) -8.65%
COc1ccc(-c2nc(=N)sn2-c2ccccc2)cc1 -2.14%
Cc1cccc(C)c1NC(=O)CN1CCN(c2ccc(F)cc2)CC1 -22.8%
Cc1ccc(C)c(N2CCN(S(=O)(=O)c3ccc4c(c3)oc(=O)n4C)CC2)c1 -8.2%
Cc1ccc(-c2nc3ccc(Cl)cn3c2Cc2ccccc2)cc1 -0.0475%
Cc1ccc(C(=O)Nc2c(C(=O)NC(C)(C)C)oc3ccccc23)cc1 -5.94%
CCCCN(CC)CCCNC(=O)c1nn(C)c2c1CSc1ccccc1-2 -0.617%
Cc1c(C(=O)Nc2ccccn2)oc2ccc(Br)cc12 0.0321%
COc1cccc(C(=O)CC(=O)C(=O)Nc2ccc([N+](=O)[O-])cc2C)c1 -5.79%
CCOc1ccc(NC(=O)CC2C(=O)N(c3cccc(OC)c3)C(=O)N2C2CCCCC2)cc1 (stereo not drawn) -13.9%
CCC(=O)N1N=C(c2ccc(OC)cc2)CC1c1cn(-c2ccccc2)nc1-c1cccs1 (stereo not drawn) 2.04%
O=C(O)C1=C/C(=C/C=[N+]2c3cc(O)c(O[C@H]4OC(CO)[C@@H](O)[C@@H](O)[C@@H]4O)cc3C[C@@H]2C(=O)[O-])C[C@H](C(=O)O)N1 (stereo partly drawn) -20.6%
Cc1cc(C)n(C(=O)CCNC(=O)c2ccccc2Cl)n1 -15%
Cc1ccc(-n2ncc(C(=O)NC3CC3)c2C2CCN(C(=O)OC(C)(C)C)CC2)c(C)c1 3.65%
Cc1c(CNC2CCCCC2)c(C(=O)O)c(C)n1Cc1cccc(Cl)c1 -0.0955%
COc1ccc(CNC(=O)c2cc3c(s2)-c2ccccc2OC3)cc1 3.78%
COc1cc(C2c3c(oc4ccccc4c3=O)C(=O)N2c2nc(C)c(C)s2)ccc1O (stereo not drawn) -4.72%
COc1cccc(-c2cnc(C(O)c3ccccc3OC)[nH]2)c1 (stereo not drawn) 1.48%
O=[N+]([O-])c1cc(S(=O)(=O)N2CCCC2)ccc1NN=C1CCCC1 -8.61%
O=C(Nc1ncccc1O)c1ccc(C(=O)c2ccccc2)cc1 -26.3%
Cc1ccc(NC(=O)CSc2nnc3[nH]c(=O)cc(C)n23)cc1Cl -0.795%
Cc1cccc(Cn2c(CN3CCC(C(=O)NCc4ccccc4Cl)CC3)cc3ccccc32)c1 -8.43%
O=C(Cn1ncc2c3ccccc3n(Cc3ccccc3)c2c1=O)NC1CCCCCC1 -2.78%

Potency, active:
CN(c1ccccc1)S(=O)(=O)c1ccc(C(=O)N2CCN(c3ccccc3Cl)CC2)cc1 15.8 µM
COc1cccc(N=C2SC(C(=O)Nc3cccc(Cl)c3)CC(=O)N2C)c1 (stereo not drawn) 10 µM
NC(c1ccccc1)c1csc(NC(=O)Nc2cccc(C(F)(F)F)c2)n1 (stereo not drawn) 12.6 µM
CC(Nc1nc(C(F)(F)F)nc2ccccc12)c1cccs1 (stereo not drawn) 17.8 µM
OCCCNc1nccc(-c2cc(Nc3cccc(Cl)c3)ncn2)n1 0.447 µM
Cc1ccc(-c2nc3ccc(Br)cn3c2Cc2ccccc2C(F)(F)F)cc1 14.1 µM
O=C(Nc1ccccc1C(F)(F)F)c1nc(S(=O)(=O)Cc2ccccc2F)ncc1Cl 3.16 µM
CCOC(=O)c1c(C)[nH]c2c1-c1ccccc1C(=O)C2=O 1.26 µM

From PubChem BioAssay AID588855 (National Center for Advancing Translational Sciences (NCATS), 2011)
